Results: PubChem BioAssay (NCI)
About 83,000 compounds went through this panel and 20% of them were active in at least one assay; those are over-represented in the sample as a whole.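 Negative percent growth values reflect cell death: -40 means 40% of the cells present at the start died, and -100 means all died.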

Legend:
Assay in all cases: NCI-60 one-dose screen, 48 h (100 = growth as untreated, 0 = no growth, -100 = all killed); active = growth percent below 10; inactive = the rest
HCT-15 colon = conditions: 10 µM unless noted
HT29 colon = conditions: 10 µM unless noted
SNB-75 CNS = conditions: 10 µM unless noted
SNB-19 CNS = conditions: 10 µM unless noted
U251 CNS = conditions: 10 µM unless noted
PC-3 prostate = conditions: 10 µM unless noted
SK-MEL-5 melanoma = conditions: 10 µM unless noted
UACC-62 melanoma = conditions: 10 µM unless noted
LOX IMVI melanoma = conditions: 10 µM
SK-MEL-28 melanoma = conditions: 10 µM unless noted
SK-MEL-2 melanoma = conditions: 10 µM unless noted
EKVX NSCLC = conditions: 10 µM unless noted
SN12C renal = conditions: 10 µM unless noted
UO-31 renal = conditions: 10 µM unless noted
TK-10 renal = conditions: 10 µM unless noted
ACHN renal = conditions: 10 µM unless noted
CAKI-1 renal = conditions: 10 µM unless noted
CCRF-CEM leukemia = conditions: 10 µM unless noted
MOLT-4 leukemia = conditions: 10 µM unless noted
A498 renal = conditions: 10 µM unless noted

Measured: growth

Clc1ncnc2nc[nH]c12
inactive: HCT-15 colon 96.4% | HT29 colon 107% | SNB-75 CNS 82.9% | SNB-19 CNS 96.4% | U251 CNS 103% | PC-3 prostate 96.4% | SK-MEL-5 melanoma 98.9% | UACC-62 melanoma 91.1% | LOX IMVI melanoma 95.1% | SK-MEL-28 melanoma 99.8% | SK-MEL-2 melanoma 118% | EKVX NSCLC 101% | SN12C renal 93.4% | UO-31 renal 77.2% | TK-10 renal 107% | ACHN renal 96.2% | CAKI-1 renal 108% | CCRF-CEM leukemia 103% | MOLT-4 leukemia 100%

Nc1ncnc(Nc2ccc(C(F)(F)F)cc2)n1
inactive: HCT-15 colon 103% | HT29 colon 103% | SNB-75 CNS 87.5% | SNB-19 CNS 98.8% | U251 CNS 94.2% | PC-3 prostate 89.6% | SK-MEL-5 melanoma 99.6% | UACC-62 melanoma 89.1% | LOX IMVI melanoma 100% | SK-MEL-28 melanoma 104% | SK-MEL-2 melanoma 103% | EKVX NSCLC 99.7% | SN12C renal 99.8% | UO-31 renal 97.8% | TK-10 renal 109% | ACHN renal 98.2% | CAKI-1 renal 93.2% | CCRF-CEM leukemia 116% | MOLT-4 leukemia 96.6%

COc1ccc(Nc2cc(Cl)ccc2C(=O)O)cn1
inactive: HCT-15 colon 106% | HT29 colon 106% | SNB-75 CNS 99.4% | SNB-19 CNS 96.5% | U251 CNS 105% | PC-3 prostate 99% | SK-MEL-5 melanoma 114% | UACC-62 melanoma 96.3% | LOX IMVI melanoma 98.1% | SK-MEL-28 melanoma 98.8% | SK-MEL-2 melanoma 115% | EKVX NSCLC 130% | SN12C renal 93.2% | UO-31 renal 88.9% | TK-10 renal 156% | ACHN renal 108% | A498 renal 90.9% | CCRF-CEM leukemia 96.3% | MOLT-4 leukemia 93.5%

O=C1C=C(c2ccccc2)C(O)(c2ccccc2)C1 (stereo not given)
inactive: HCT-15 colon 132% | HT29 colon 97.8% | SNB-75 CNS 77.6% | SNB-19 CNS 135% | U251 CNS 106% | PC-3 prostate 92.8% | SK-MEL-5 melanoma 106% | UACC-62 melanoma 92.3% | LOX IMVI melanoma 93.6% | SK-MEL-28 melanoma 108% | SK-MEL-2 melanoma 103% | EKVX NSCLC 89.8% | SN12C renal 99.7% | UO-31 renal 83.5% | TK-10 renal 99.6% | ACHN renal 96% | CAKI-1 renal 89.9% | CCRF-CEM leukemia 100% | MOLT-4 leukemia 95.4%

CCCCCC#CC(=O)O
inactive: HCT-15 colon 105% | HT29 colon 99.5% | SNB-75 CNS 99.7% | SNB-19 CNS 108% | U251 CNS 98.4% | PC-3 prostate 98.2% | SK-MEL-5 melanoma 111% | UACC-62 melanoma 104% | LOX IMVI melanoma 104% | SK-MEL-28 melanoma 113% | SK-MEL-2 melanoma 107% | EKVX NSCLC 99.8% | SN12C renal 105% | UO-31 renal 81.5% | TK-10 renal 104% | ACHN renal 97.1% | A498 renal 105% | CCRF-CEM leukemia 102% | MOLT-4 leukemia 101%

Cc1cc(C)cc(OCC(=O)O)c1
inactive: HCT-15 colon 94.4% | HT29 colon 119% | SNB-75 CNS 94.8% | SNB-19 CNS 97.1% | U251 CNS 103% | PC-3 prostate 104% | SK-MEL-5 melanoma 110% | UACC-62 melanoma 98.5% | LOX IMVI melanoma 98.7% | SK-MEL-28 melanoma 107% | SK-MEL-2 melanoma 91.4% | EKVX NSCLC 101% | SN12C renal 99.1% | UO-31 renal 86.9% | TK-10 renal 97.8% | ACHN renal 98.6% | CCRF-CEM leukemia 132% | MOLT-4 leukemia 124%

Nc1ncc([N+](=O)[O-])cn1
inactive: HCT-15 colon 108% | HT29 colon 81.2% | SNB-75 CNS 99.1% | SNB-19 CNS 95.6% | U251 CNS 96.2% | PC-3 prostate 88.7% | SK-MEL-5 melanoma 94.6% | UACC-62 melanoma 98.9% | LOX IMVI melanoma 99.7% | SK-MEL-28 melanoma 103% | SK-MEL-2 melanoma 93.1% | EKVX NSCLC 105% | SN12C renal 101% | UO-31 renal 90% | TK-10 renal 94.5% | ACHN renal 109% | A498 renal 87.8% | CCRF-CEM leukemia 98.4% | MOLT-4 leukemia 105%

Nc1c(Br)cc(O)c2c1C(=O)c1ccccc1C2=O
inactive: HCT-15 colon 47.7% | HT29 colon 54% | SNB-75 CNS 110% | SNB-19 CNS 95.2% | U251 CNS 92% | PC-3 prostate 84.6% | SK-MEL-5 melanoma 96.7% | UACC-62 melanoma 87.4% | LOX IMVI melanoma 34.4% | SK-MEL-28 melanoma 112% | SK-MEL-2 melanoma 55.4% | EKVX NSCLC 96.6% | SN12C renal 80.9% | UO-31 renal 85.1% | TK-10 renal 91.1% | ACHN renal 97.1% | CAKI-1 renal 83.8% | CCRF-CEM leukemia 56.5% | MOLT-4 leukemia 50.1%

S=C=Nc1ccc2ccccc2c1
inactive: HCT-15 colon 96.6% | HT29 colon 105% | SNB-75 CNS 94.5% | SNB-19 CNS 101% | U251 CNS 97.8% | PC-3 prostate 102% | SK-MEL-5 melanoma 106% | UACC-62 melanoma 102% | LOX IMVI melanoma 94.2% | SK-MEL-28 melanoma 111% | SK-MEL-2 melanoma 106% | EKVX NSCLC 103% | SN12C renal 111% | UO-31 renal 85.1% | TK-10 renal 109% | ACHN renal 100% | CAKI-1 renal 87.7% | CCRF-CEM leukemia 106% | MOLT-4 leukemia 98.1%
